These compounds were tested on Trypanosoma cruzi (assay: Trypanosoma cruzi phosphomannomutase and mannose-1-phosphate guanylyltransferase assay). Conditions: 10 µM.
Assay type: functional
Design: scale not given: direction of the effect not stated beside the values

| Structure (SMILES) | Percent Effect [%] |
| --- | --- |
| Cc1cnn(CC2CCCN2CC(=O)Nc2cc(C(C)(C)C)no2)c1 (stereo not given) | 3.73 |
| O=C(NCCCNc1ccccc1)c1scnc1Cl | -3.61 |
| Cc1noc(Cl)c1CCC(=O)N1CCc2sccc2C1 | 0.201 |
| COCC1CC2(CCN(Cc3ccc(OC)cc3)CC2)CN1C(C)C (stereo not given) | -1.66 |
| CCCN1CCCn2nc(CNS(=O)(=O)c3cccc(C#N)c3)cc2C1 | 1.84 |
| CC(C)c1cc(N2CCN(c3ccc(O)cc3)CC2)n2nccc2n1 | -0.873 |
| CC(Cn1cccn1)NC(=O)Cc1cccs1 (stereo not given) | 3.41 |
| CCCC(=O)N1CCC2(CC1)CC(NC(C)=O)c1ccccc1O2 (stereo not given) | -4.69 |
| Cc1cnn(CC2CN(CC(=O)N(C)Cc3cccs3)CCO2)c1 (stereo not given) | -5.82 |
| CCN1CCN(C(=O)NCCOc2ccc3c(c2)OCO3)CC1 | -3.92 |
| COc1ccc(C(=O)NCCCn2ccnc2)c(OC)n1 | 3.75 |
| CN1CCCn2c(nc(CNC(=O)c3ccsc3)cc2=O)C1 | -8.28 |
| Clc1ccccc1-c1nc(CNC2CCc3ncnn3C2)cs1 (stereo not given) | 4.6 |
| CCS(=O)(=O)c1ncc(CN(C)Cc2ccccn2)n1CCOC | 5.33 |
| COc1ncccc1CNC(=O)c1cccc(C)n1 | 6.1 |
| Cn1nc2c(cc1=O)CN(Cc1nc(C(C)(C)C)no1)CC2 | 1.41 |
| O=C(O)c1cc(S(=O)(=O)N2CCOc3ccccc32)ccc1F | 5.54 |
| COc1ccc(CNC(=O)N2CCC(Cc3cnn(C)c3)C2)cc1C (stereo not given) | 8.36 |
| O=C(c1ccccn1)N1Cc2nccn2CC(CN2CCOCC2)C1 (stereo not given) | -2.63 |
| CCOC1COC2(CCN(S(=O)(=O)c3cccc(F)c3)CC2)C1 (stereo not given) | -7.3 |

| Structure (SMILES) | Percent Effect [%] |
| --- | --- |
| Cc1ccc(CN2CCCn3c(nc(CN4CCCC4)cc3=O)C2)s1 | -2.82 |
| COc1ccc(F)cc1C(=O)N(C)Cc1cc(C)on1 | -1.22 |
| CCc1nc(C)ncc1C(=O)N1CCCC(n2nc(C)nc2C)C1 (stereo not given) | 8.92 |
| CCC(O)CN1CCN(C(=O)c2sccc2OC)CC1 (stereo not given) | 2.24 |
| CN(Cc1noc(C2CC2)n1)C1CCN(Cc2ccncc2)C1 (stereo not given) | 6.1 |
| CCCC(C)C(=O)N1CCC(n2cccc2C(=O)OC)CC1 (stereo not given) | -1.12 |
| CC(=O)N1N=C(c2ccccc2)OC1C(=O)NCCc1cccc(Cl)c1 (stereo not given) | -2.56 |
| Cc1occc1C(=O)N1CC[C@@H](N2CCOCC2)[C@@H]1Cc1ccccc1 | 0.876 |
| CO[C@@H]1CCN(C(=O)c2ccccn2)[C@H]1Cc1ccccc1 | 1.5 |
| Cc1cc(CN(C)C(=O)c2ccnc(N(C)C)c2)no1 | -5.82 |
| CCn1ccnc1CN1CCN(CC(O)c2ccccc2)CC1 (stereo not given) | -4.79 |
| Cc1nn(C)c(N(C)C)c1CNCCCN(C)S(C)(=O)=O | -3.47 |
| O=C1CC(c2ccco2)c2sc(C(=O)O)c(-c3ccccc3)c2N1 (stereo not given) | 2.23 |
| Cc1cccc(CN2C(=O)CCC23CCN(Cc2cccn2C)CC3)n1 | -0.75 |
| Nc1nc2nc(C3CCCN(C(=O)c4cscn4)C3)ccc2s1 (stereo not given) | 3.55 |
| CCc1ccc(O)c(C(=O)NC2CCN(C(=O)OC)CC2)c1 | -4.79 |
| CS(=O)(=O)N1CCC[C@]2(C[C@@H](Oc3ncccc3F)CO2)C1 | -0.682 |
| Fc1cccc(-c2nc(CN3CCn4c(nnc4C4CC4)C3)co2)c1 | -5.42 |
| CC(c1nc(C2CC2)no1)N1CCN(Cc2ccsc2)CC1 (stereo not given) | 1.97 |
| Cc1cc(CN(C)C(=O)c2ccc(C(F)(F)F)nc2)no1 | -3.61 |

From ChEMBL document CHEMBL3988442, “University of Dundee, Small-Polar-MMV Screening Library” (2021)
